Results as given in PubChem BioAssay.
A number with no mark means an inactive call. No rule for the calls is given here.

How the values were obtained:
[1] = test system: Botulinum neurotoxin type F light chain protease (Clostridium botulinum); assay: Clostridium botulinum type F light chain protease inhibitors, microsphere substrate cleavage, validation (AID 588459); conditions: multiplex microsphere protease substrate cleavage assay, flow cytometry; at 10 µM; active compounds read high
[2] = molecular target: Botulinum neurotoxin type A (Clostridium botulinum) (UniProt P0DPI0); assay: BoNT/A light chain protease inhibitors, biochemical, multiplex microsphere flow cytometry, validation set (AID 588460); conditions: at 10 µM, active compounds read high
[3] = molecular target: Lethal factor (Bacillus anthracis) (UniProt P15917); assay: Bacillus anthracis lethal factor inhibition, microsphere flow cytometry protease assay, validation at 10 µM (AID 588461); conditions: multiplex microsphere protease cleavage assay, active compounds read high

Compound | inhibition [1] | inhibition [2] | inhibition [3]
Cc1ccsc1/C=N\NC(=O)c1ccc2c(c1)OCO2 | 2.9% | 0.4% | -1.3%
CC(C)[C@H](NC(=O)[C@@H]1CSCN1C(=O)OC(C)(C)C)C(=O)NCC1CCC(C(=O)O)CC1 (stereo not given in full) | -1.3% | -1.5% | -2.2%
Cc1ccc(C(=O)Nc2ccc(O)cc2C(=O)O)cc1C | 10.3% | 2.6% | 0.9%
COc1ccc(CC(=O)NCC2(c3ccc(OC)c(OC)c3)CCOCC2)cc1 | 3.5% | -0.9% | -1.6%
CCN(CC)c1ccc(C2=NNC(=O)CC2C)cc1[N+](=O)[O-] (stereo not given) | -2.1% | -0.3% | -6.2%
CC1(C)C(C=C(Cl)Cl)C1C(=O)N1CCN(Cc2ccccc2)CC1 (stereo not given) | -0.6% | 0.8% | -5.5%
O=C1OC(c2ccccc2)=C/C1=C/c1cccs1 | 6.4% | 1.5% | 0.7%
O=C(CS(=O)(=O)c1ccccc1)c1ccc2c(c1)OCCO2 | 3.2% | 0.7% | 2.2%
CCOC(=O)c1ncn2c1CN(C)C(=O)c1cc(F)ccc1-2 | -1.4% | -1.4% | -2.7%
O=C1C(Cc2c[nH]c3ccccc23)NC(=S)N1Cc1ccccc1 (stereo not given) | -0.2% | 0.3% | -1.8%
Cn1c2c(c(=O)[nH]c1=O)C(c1ccc(O)cc1)C1=C(N2)c2ccccc2C1=O (stereo not given) | -0.8% | -0.5% | 3.1%
NC(=O)c1cccnc1 | 1.8% | -0.2% | 3%
COc1ccc2c(c1)C(=O)CC(c1ccccc1F)O2 (stereo not given) | 1.4% | -0.4% | -0.9%
CC[C@H](CO)NCCN[C@H](CC)CO | 2.2% | -1.2% | -10%
CN(C)CCOC(c1ccccc1)c1ccccc1 (tested in a mixture with another compound) | 1.8% | -2.5% | -6.7%
CCOC(=O)[C@H]1O[C@@H]1C(=O)N[C@@H](CC(C)C)C(=O)NCCC(C)C | 1.7% | -1.4% | -2.8%
COc1cccc(C2CCCN2Cc2nc(CCC(C)C)no2)c1 (stereo not given) | -2.5% | -0.8% | -7.6%
COCCOC(=O)c1c(C)oc2ccc(OCc3cc(C(=O)OC)oc3C)cc12 | -0.6% | -0.8% | 1.6%
C[C@@H]1C[C@H]2[C@@H]3C[C@H](F)C4=CC(=O)C=C[C@]4(C)[C@@]3(F)[C@@H](O)C[C@]2(C)[C@@]1(O)C(=O)COC(=O)C(C)(C)C | -2.6% | -2.1% | 3.4%

Compound | inhibition [1] | inhibition [2] | inhibition [3]
COC(=O)c1ccc(NC(=O)c2ccccc2SC)cc1 | -4.7% | -0.2% | -5.4%
COCCCNc1nc2c([nH]1)c(=O)[nH]c(=O)n2C | 2.6% | 1.1% | 1.3%
C/C=C(/C(=C/C)c1ccc(O)cc1)c1ccc(O)cc1 | -1.2% | -0.3% | 3.5%
O=C(Nc1cccc(Cl)c1)N1CCN2C(=O)c3ccccc3C12c1ccccc1 (stereo not given) | -3.9% | -0.1% | -4.4%
COc1cccc2c1C(=O)O/C2=C/c1ccc2c(c1)OCO2 | -0.9% | -0.8% | 2.1%
N=c1ccn(CC(=O)NC(N)=O)c2ccccc12 | 3.3% | 1.6% | 3.1%
O=C1N=c2ccccc2=C1c1[nH]c(=S)[nH]c1O | 3.3% | -0.7% | 7%
C[C@H](CCC(=O)O)[C@H]1CC[C@H]2[C@@H]3C(=O)C[C@@H]4CC(=O)CC[C@]4(C)[C@H]3CC(=O)[C@]12C | -1.4% | -0.5% | -0.9%
COc1cccc(OC)c1C(=O)NCCSC1CCCCC1 | 1.4% | 0% | 5.6%
Cc1ccc(S(=O)(=O)N2CCC(C(=O)N[C@@H](C)C(=O)NC3CCS(=O)(=O)C3)CC2)cc1 (stereo not given in full) | 2.1% | 1.5% | 11.8%
O=C(NC1CCCCC1)c1cc2nc(-c3ccco3)cc(C(F)(F)F)n2n1 | 2.6% | 1.2% | 0.5%
O=C(Nc1cccc(C(=O)O)c1)/C(=C\c1ccccc1)NC(=O)c1ccccc1 | 1.8% | 0.3% | -0.8%
Cc1ccc2c(c1)C(O)(c1c(C)[nH]c3ccccc13)C(=O)N2 (stereo not given) | -4.4% | -1.6% | -10%
CC(C)[C@H]1CN(C)CCN1Cc1cn(C)nc1-c1cccc(Cl)c1 | 12% | 8.3% | 8.2%
O=C(Cc1ccccc1)NCC(=O)OCC(=O)c1ccccc1Cl | 1% | -2.5% | -9.6%
COc1cc2c3c(c1)C(C)CC(C)(C)N3C(=O)C2=O (stereo not given) | -6.7% | -1.3% | -5.6%
CN1CCCC(OC(=O)c2ccc3c(c2)OCCO3)C1 (stereo not given) | 1% | 0.8% | -2.2%
O=C(NCCc1nc2ccccc2[nH]1)c1cccc(Br)c1 | -3.2% | -1.3% | -7.9%
Cc1cccc(C)c1NC(=O)C1CCCCN1C (stereo not given) | -3.1% | -0.1% | -7.9%

Compound | inhibition [1] | inhibition [2] | inhibition [3]
CCCCC[C@H](O)/C=C/[C@@H]1[C@@H](CCCCCCC(=O)O)[C@@H](O)C[C@H]1O | -2.9% | -1.3% | 0.1%
CC(=O)OC1c2c(ccc3ccc(=O)oc23)OC(C)(C)C1OC(=O)CC(C)C (stereo not given) | -0.2% | -1.5% | -3.2%
COc1ccc2oc(-c3ccco3)cc(=O)c2c1 | 3% | -0.8% | -7%
CC(C)[N+]1(C)[C@@H]2CC[C@H]1CC(OC(=O)C(CO)c1ccccc1)C2 (stereo not given in full) | -2.9% | 1% | -3%
NS(=O)(=O)c1cc2c(cc1Cl)NC(C1C[C@H]3C=C[C@@H]1C3)NS2(=O)=O (stereo not given in full) | 1.4% | 1% | -3.2%
COc1cccc(N2C(=O)[C@H]3C(C(=O)c4cnccn4)=NN[C@H]3C2=O)c1 | 3% | -0.2% | 4.8%
NCCCC(=O)O |  |  | 0.3%
COc1ccc(CCn2c(C)cc3c(c2=O)C(c2ccncc2)C(C#N)=C(N)O3)cc1OC (stereo not given) | -1.2% | -0.6% | -6.7%
C=CCc1ccccc1OCC(O)CNC(C)C (stereo not given) | -1% | 0.4% | -6.5%
Cc1ccccc1C(=O)Oc1ccc(Sc2ccc(O)cc2)cc1 | -2% | -0.4% | -3.8%
COc1ccc(/C=C\C(=O)c2c(O)ccc3c(C)cc(=O)oc23)cc1OC | 1.5% | 0.2% | -2.9%
N/C(=N\OC(=O)CCCOc1ccc(Cl)cc1Cl)c1ccccn1 | 4% | -0.3% | -0.4%
Cc1ccc2c(c1)c(C)cc(=O)n2CCC(=O)O | 0.8% | -0.2% | 1.1%
Cc1cnc(NC(=O)C2=C(O)c3ccccc3S(=O)(=O)N2C)s1 |  |  | 1.4%
CN(C)CCCN1c2ccccc2CCc2ccc(Cl)cc21 |  | -0.7% | -1.4%
COC(=O)CCC(=O)CN | 0.5% | 0.6% | 0.6%
CN1CCc2cccc3c2[C@H]1Cc1ccc(O)c(O)c1-3 |  | -6.5% | -33.9%
C[C@H](CS)C(=O)N1CCC[C@H]1C(=O)O |  |  | -1.8%
